Screening data from PubChem BioAssay.
HCV inhibitor – HCV inhibition; 3.4% of 340,000 active; AID 651820; Huh7.5.1 HCVcc-Cre infection, luciferase reporter, 44 h; Potency, µM (highest dose often 41.8 µM), without a hit: at the highest dose activity change, negative = inhibition, hits mostly inhibitors; further: potency means the concentration at half of the fitted maximal effect; on the % scale 0 is the no-effect control and ±100 the full control effect
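Cells (1,000/well) were plated 4 h before compound, then infected with HCVcc-Cre virus (~0.5 moi). After 44 h further culture, infection was read as luciferase luminescence following a 15 min substrate incubation at room temperature.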
Shiga toxin inh – Shiga toxin inhibition; Vero cells, Shiga toxin protein synthesis inhibition reporter; inhibition, % at 38.7 µM; 9.2% of 290,000 active; AID 2315; in the data active means inhibition mostly above about 28%, no sharp cut-off; inactive means mostly below about 43%; further: 0% is about no effect
Cycloheximide cs – affects cycloheximide protein synthesis inhibition readout, counter-screen | cell reporter, cycloheximide protein synthesis inhibition counterscreen | 12% of 300,000 active | AID 2314 | max response, %; in the data active means max response mostly above about 13%, no sharp cut-off; inactive means mostly below about 14%; further: read at 38.3 µM for the half of the compounds with a filed dose; 0% is about no effect
Pf growth 48h – inhibits P. falciparum growth in the first generation, 48 h; P. falciparum luciferase growth in erythrocytes, 48 h; 5.9% of 310,000 active; Potency, µM (series often up to 28.7 µM), inactives show top-dose activity change, negative = inhibition, actives largely listed as inhibitors; further: potency means the concentration at half of the fitted maximal effect; on the % scale 0 is the no-effect control and ±100 the full control effect
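Firefly luciferase activity from engineered P. falciparum reports growth; inhibitors lower the luminescent signal. Cultures contained 2% hematocrit erythrocytes at 0.1% final parasitemia.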
Pf growth 96h – inhibits malaria parasite growth, 96 h; 6.9% of 320,000 active; Potency, µM (doses to about 28.7 µM), inactives show at the top dose activity change, negative = inhibition, most hits filed as inhibitors; P. falciparum luciferase reporter growth, 96 h; further: potency means the concentration at half of the fitted maximal effect; on the % scale 0 is the no-effect control and ±100 the full control effect
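Infected RBCs, 2% Hct / 0.05% parasitemia final; luciferase-reporter P. falciparum; cpd 96 h, 37 C, 5% CO2; luciferase detection reagent; luminescence.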
AMA1-RON2 inh – inhibitors of Plasmodium falciparum AMA1-RON2 interaction; AlphaScreen AMA1-biotinylated RON2 peptide binding; Potency, µM (series often up to 58.2 µM), without a hit: at the top dose activity change, negative = inhibition, usual class: inhibitors; 0.2% of 360,000 active; AID 720542;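 further: potency means the concentration at half of the fitted maximal effect; 0% = vehicle wells and -100% = peptide control; nearly all actives have a fitted effect of over 45% in size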
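AMA1 (3D7) with his tag at 25 nM final met compounds first, then biotinylated RON2 peptide at 25 nM; detection used donor plus acceptor beads, 10 µg/mL apiece, read by AlphaScreen after 30 min at room temperature.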
Numbers without * were called inactive; ? = inconclusive; / = no result shown. Hits are enriched below; roughly 21% of the tested compounds scored in any of these assays. Unless noted, the call rests on the fitted dose curve; in most records, active means well fitted curve in the direction sought with a large enough effect; inconclusive means small, poorly fitted or top-dose-only effect, or another doubt; inactive means no such curve, though single readings can be large; an effect the other way counts as inactive or inconclusive.

SMILES	HCV inhibitor	Shiga toxin inh	Cycloheximide cs	Pf growth 48h	Pf growth 96h	AMA1-RON2 inh
O=C(Nc1cccc(Cl)c1)c1cnccn1	0.4%	/	15.5*	38.7%	69.2%	8.5%
NC(=O)Oc1ccc(Cc2ccccc2)cc1	/	/	/	-2.5%	-17.7%	/
CCOC(=O)C1=C(N)OC2=C(C(=O)CC(C)(C)C2)C1c1ccco1 (stereo not drawn)	11.6%	-5.1	-2.3	0.0%	-3.5%	5.0%
O=C(Nc1ccc2c(c1)OCO2)O[C@@H]1C[C@H]2CCCC(=O)N3CC[C@@H](C1)[C@@H]23	-1.4%	8.1	6.7	20.8%	41.9%	-6.3%
COc1ccc(S(=O)(=O)N2CCC(C(=O)NCC3CCCO3)CC2)cc1 (stereo not drawn)	-2.4%	51.2*	7.7	16.3%	/	-0.7%
C=C1CCC[C@]2(C)C[C@H]3OC(=O)C(CNCCN(CC)CC)[C@H]3CC12 (stereo partly drawn)	?	2.8	-6.1	?	?	-15.2%
COc1cccc(CN(C)C(=O)C(Cc2ccccc2)NC(=O)c2ccccc2)c1OC (stereo not drawn)	?	/	/	?	?	2.1%
COc1cccc(CNC(=O)C(c2ccc(Cl)cc2)C(C)C)c1 (stereo not drawn)	14.2%	-1.9	-1.7	9.28µM*	6.57µM*	2.0%
Cn1c(Cn2c(=O)sc3ccccc32)nnc1SCC(=O)N1CCCc2ccccc21	7.6%	-1.5	0.7	?	?	-5.3%
O=C1C(Cl)=C(N2CCCCCC2)C(=O)N1c1ccc(Br)cc1	2.5%	21.6	3.5	-29.1%	?	84.3%
CC#CC(=O)N1CCC(CO)(CCc2ccccc2)CC1	13.1%	62.6	17.8*	-10.8%	-2.3%	-6.9%
C[C@H](NC(=O)c1ccco1)C(=O)NNC(=O)COc1cccc(C(F)(F)F)c1	2.8%	/	/	/	/	94.5%
COc1ccc(C(=O)C2CCCN(S(=O)(=O)c3ccc(C(C)=O)cc3)C2)c(C)c1 (stereo not drawn)	10µM*	1.3	11.5	5.0%	-0.5%	-3.8%
CCOc1cc(/C=C(/NC(C)=O)C(=O)O)cc(Cl)c1OCc1cccc(Br)c1	1.1%	-3.5	0.7	-6.7%	0.9%	-1.1%
Cc1ccc(NC(=O)CCNS(=O)(=O)c2ccc3c(c2)c(=O)n(C)c(=O)n3C)cc1C	3.5%	26.1	-3.9	-3.8%	?	1.7%
CC1CCCN(c2nc(-c3cccnc3)nc3scc(-c4ccccc4)c23)C1 (stereo not drawn)	?	51.4*	20.9*	-29.3%	?	-11.8%
CC(C)(CO)NCc1cc(Br)ccc1OCc1ccccc1	8.1%	-24.0	-6.3	10.4µM*	/	-7.4%
Cc1cccc(/C=C/c2onc(C)c2S(=O)(=O)N2CCC(C(=O)N3CCCCC3)CC2)c1	10µM*	-5.4	-1.7	9.28µM*	?	-6.9%
Cc1ccc(N=C2NC(=O)/C(=C/c3cccn3C)S2)cc1C	-25.4%	66.4*	31.9*	?	13.1µM*	4.8%
CCOC(=O)c1c(C)nc2sc(C(=O)Nc3ccc(OC)cc3)c(N)c2c1-c1ccc(OC)cc1	3.55µM*	-5.4	-2.4	/	2.33µM*	-12.5%
CCc1ccc(NC(=O)CCn2ccnc2C)cc1	-2.6%	-11.2	6.7	/	?	0.0%
CCOc1cccc(C(=O)NC2=NCCS2)c1	-4.4%	72.2*	39.5*	164.3%	?	127.6%
CC(=O)Nc1ccc(S(=O)(=O)NC2(C(F)(F)F)NC(=O)N(c3ccc(C)cc3)C2=O)cc1 (stereo not drawn)	36.1%	-10.1	-2.4	9.1%	9.28µM*	0.4%
O=C(c1ccccc1)N1N=C(c2ccccc2)CC1c1ccccc1 (stereo not drawn)	12.8%	12.8	-2.7	/	2.33µM*	13.8%
CC1(C)CC(=O)C=C(C(=O)N2CCCC(C(=O)c3cccc(C(F)(F)F)c3)C2)O1 (stereo not drawn)	?	9.6	11.9	-25.6%	?	12.9%
SMILES	HCV inhibitor	Shiga toxin inh	Cycloheximide cs	Pf growth 48h	Pf growth 96h	AMA1-RON2 inh
COc1ccccc1CN1CCN(C(CC(C)C)c2nnnn2Cc2cccs2)CC1 (stereo not drawn)	?	-1.4	4.4	13.1µM*	57.8%	0.0%
O=C(Nc1cccc(Cl)c1)Nc1ccon1	1.0%	15.9	17.4	69.8%	-29.8%	0.4%
c1ccc(C[n+]2csc3ccccc32)cc1	-10.8%	108.8*	14.3	33.9%	31.7%	?
O=C(CCc1nnc(-c2ccc3c(c2)OCO3)o1)NCCc1ccccc1F	0.1%	11.7	14.7	13.8%	17.7%	-11.6%
Cc1cc(OC(C)C(=O)NCC2CCC(C(=O)O)CC2)c2c(C)cc(=O)oc2c1 (stereo not drawn)	9.3%	-3.2	-0.8	-3.7%	-2.4%	16.5%
O=C(NC1CCCC1)C(c1ccccc1)N(C(=O)c1csnn1)c1ccccc1F (stereo not drawn)	1.6%	-3.2	-2.4	-3.3%	-19.7%	6.1%
